SMILES strings stand for the structures. Records with an inconclusive call do not appear. Active and inactive are the calls of the source. Calls come from the whole dose curve; as a rule, active = well fitted curve in the direction sought with a large enough effect; inconclusive = small, poorly fitted or top-dose-only effect, or another doubt; inactive = no such curve, though single readings can be large; an effect the other way counts as inactive or inconclusive.

Chain of Glutaminase kidney isoform, mitochondrial (Homo sapiens) (O94925 whole entry, looked up, canonical isoform): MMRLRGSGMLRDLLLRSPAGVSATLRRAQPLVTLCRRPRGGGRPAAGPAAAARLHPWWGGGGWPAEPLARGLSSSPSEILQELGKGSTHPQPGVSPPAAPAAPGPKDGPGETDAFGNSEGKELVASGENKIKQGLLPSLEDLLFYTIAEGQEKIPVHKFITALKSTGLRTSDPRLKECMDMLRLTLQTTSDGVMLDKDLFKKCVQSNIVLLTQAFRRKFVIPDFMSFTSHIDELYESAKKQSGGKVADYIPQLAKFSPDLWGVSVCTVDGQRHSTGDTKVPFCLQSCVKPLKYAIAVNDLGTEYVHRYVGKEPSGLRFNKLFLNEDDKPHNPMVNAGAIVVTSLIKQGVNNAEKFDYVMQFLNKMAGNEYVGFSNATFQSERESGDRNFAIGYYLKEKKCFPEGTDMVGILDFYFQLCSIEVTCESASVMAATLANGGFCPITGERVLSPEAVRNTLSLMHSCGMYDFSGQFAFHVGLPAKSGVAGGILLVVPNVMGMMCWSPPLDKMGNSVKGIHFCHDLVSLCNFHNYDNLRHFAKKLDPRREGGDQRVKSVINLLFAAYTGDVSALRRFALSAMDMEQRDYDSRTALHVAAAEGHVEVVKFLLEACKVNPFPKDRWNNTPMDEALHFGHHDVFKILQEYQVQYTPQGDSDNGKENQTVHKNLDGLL
Chain of Glucagon-like peptide 1 receptor (Homo sapiens) (P43220 whole entry, looked up): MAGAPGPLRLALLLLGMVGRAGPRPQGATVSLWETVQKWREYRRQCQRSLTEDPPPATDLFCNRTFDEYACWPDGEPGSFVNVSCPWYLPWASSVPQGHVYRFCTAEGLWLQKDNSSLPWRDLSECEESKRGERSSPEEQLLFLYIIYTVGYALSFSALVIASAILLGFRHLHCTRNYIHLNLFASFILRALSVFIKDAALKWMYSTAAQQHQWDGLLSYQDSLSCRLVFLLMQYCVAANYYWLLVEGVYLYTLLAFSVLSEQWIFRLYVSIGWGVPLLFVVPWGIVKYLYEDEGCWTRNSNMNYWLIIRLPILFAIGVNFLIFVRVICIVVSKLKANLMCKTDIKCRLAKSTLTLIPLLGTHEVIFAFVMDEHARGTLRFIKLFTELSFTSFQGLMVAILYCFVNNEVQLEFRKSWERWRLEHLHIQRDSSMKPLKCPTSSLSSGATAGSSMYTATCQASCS

One assay deals with Glutaminase kidney isoform, mitochondrial (Homo sapiens) (UniProt O94925). Kind of assay: qHTS for Inhibitors of Glutaminase (GLS): LOPAC Validation (AID 624146).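 For activity change, negative = inhibition: glutamate product detected by oxidase and peroxidase coupled Amplex red fluorescence gain; % is set by controls: 0 for no effect and ±100 for the full control effect.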 Note: nearly all actives have a fitted effect of over 60% in size. Note: potency is the fitted concentration of half-maximal effect. The settings on record: glutaminase enzyme activity inhibition; series mostly up to 46.1 µM; activity change, negative = inhibition: at the top concentration. The gist of the method:
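Two-point fluorescence kinetic (t0, 30 min RT) for hKGA; glutamate detected via glutamate oxidase–HRP–Amplex Red. Substrate: 1 mM L-glutamine solution; buffer 45 mM KH2PO4, pH 8.2.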
For orientation: qHTS replaces the single test concentration by a dilution series.
As to `C[C@]12CCC3C(CC[C@H]4C[C@H](O)CC[C@]34C)C1CC[C@@H]2C(=O)CO` (some centres not stated), the “activity change, negative = inhibition” value was -20.5% (inactive).
Same read-out and setting: as for `O=C1CCCN1CC#CCN1CCCC1`, the figure is -8.76% (inactive); as for `Cn1cnc(CCN)c1`, -23.5% (inactive).
Regarding `O=C(O)CC[N+](=O)[O-]`, the “activity change, negative = inhibition” value was -5.09% (inactive).
With `CCCN(CCC)[C@@H]1CCc2ccc(O)cc2C1`, the “activity change, negative = inhibition” value is -3.64% (inactive).
In the case of `CC(C)Oc1cccnc1N(C)C1CCN(Cc2ccccc2)CC1`, the “activity change, negative = inhibition” value was -32.6% (inactive).
With `NC(=O)CN1CC(O)CC1=O` (configuration not stated), the “activity change, negative = inhibition” value was -1.61% (inactive).
Still for that read-out and setting: next, `CCCCc1ccc(C(=O)O)nc1`: -17.7% (inactive); `Cc1nccc2c1[nH]c1ccccc12`: -5.81% (inactive).
On to `COc1cc(C(O)CN)ccc1O` (configuration not stated), for which the Potency is 2.24 µM (active).
On to `NC1CC1c1ccccc1` (configuration not stated), for which the “activity change, negative = inhibition” value is -19.1% (inactive).

Tested on in a further assay: not listed separately
Kind of assay: qHTS of Trypanosoma Brucei Inhibitors: LOPAC Validation (AID 624147). Note: 0% is about no effect. The settings on record: purified enzyme assay, luminescence, 45 min; series mostly up to 57.5 µM; activity change, negative = inhibition: at the top concentration. Summed up: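 Luminescent Kinase-Glo Plus end-point after 45 min room-temperature reaction of T. brucei pyruvate kinase started with 130 uM ADP (final). Buffer TEA 50 mM pH 7.2 with KCl, MgCl2, BSA, Tween-20; titration-based qHTS with fitted concentration-effect curves.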
Take `NCc1cc(=O)[nH]o1`: the “activity change, negative = inhibition” value is 8.38% (inactive).
For `CC(=O)NCCc1c[nH]c2ccccc12`, the “activity change, negative = inhibition” value was 1.61% (inactive).
The same measure, in the same setting: next, `c1ccc(CCCN2CCN(CCOC(c3ccccc3)c3ccccc3)CC2)cc1`: 4.81% (inactive).
`C[N+]1(C)C2CCC1CC(OC(=O)C(CO)c1ccccc1)C2` (configuration not stated): the outcome was inactive.
Turning to `C[C@]12CCC3C(CC[C@H]4C[C@H](O)CC[C@]34C)C1CC[C@@H]2C(=O)CO` (some centres not stated), the “activity change, negative = inhibition” value was -6.88% (inactive).
Still for that read-out and setting: next, `O=C1CCCN1CC#CCN1CCCC1`: -14.3% (inactive); `O=C(O)CC[N+](=O)[O-]`: -11% (inactive); `CC(C)Oc1cccnc1N(C)C1CCN(Cc2ccccc2)CC1`: -13.4% (inactive).
`Cc1nccc2c1[nH]c1ccccc12`: the “activity change, negative = inhibition” value is -12% (inactive).

A further assay has as its target Glucagon-like peptide 1 receptor (Homo sapiens) (UniProt P43220). Kind of assay: qHTS of GLP-1 Receptor Agonists: LOPAC Validation (AID 624148).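 Note: 0% is about no effect; higher luminescence signal means agonism.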 The settings on record: GLP-1R agonist cell assay; series mostly up to 46.1 µM; activation: at the top concentration. Summed up: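 HEK293 cells stably co-expressing a cAMP-responsive luciferase reporter and a hypersensitive GLP-1R were plated 12 h at 37 °C and exposed to compounds for 4-6 hr at 37 °C, 5% CO2. Luminescence was read 12 min after adding detection reagent.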
On to `NCc1cc(=O)[nH]o1`, for which the “activation” value is -1.47% (inactive).
As to `NCCc1c[nH]c2ccccc12`, the “activation” value is -0.989% (inactive).
Still for that read-out and setting: as for `NC(N)=NOCCC(N)C(=O)O` (configuration not stated), the figure is -1.58% (inactive).
As to `S=C(NC1CCCCC1)N1CCC(c2cnc[nH]2)CC1`, the “activation” value is -1.66% (inactive).
Turning to `CCCN1CCC[C@H](c2cccc(O)c2)C1`, the “activation” value is 5.18% (inactive).
The same measure, in the same setting: next, `CC(=O)NCCc1c[nH]c2ccccc12`: 0.476% (inactive); `NCCc1c[nH]c2ccc(O)cc12`: -1.73% (inactive); `CC(C)NC(C)Cc1ccc(I)cc1` (configuration not stated): -1.35% (inactive).
On the same count and under the same terms, as for `NC(CP(=O)(O)O)C(=O)O` (configuration not stated), the figure is -1.97% (inactive).
Same read-out and setting: next, `C[C@@H]1O[C@H](C[N+](C)(C)C)C[C@H]1O`: 10.2% (inactive); `c1ccc(CCCN2CCN(CCOC(c3ccccc3)c3ccccc3)CC2)cc1`: -0.94% (inactive).
Consider `O=C(O)Cc1cnc[nH]1`, for which the “activation” value was -1.02% (inactive).
`C[C@]12N[C@H](Cc3ccccc31)c1ccccc12`: the “activation” value is 4.41% (inactive).
Turning to `O=C(O)[C@@H]1CCN1`, the “activation” value was 0.464% (inactive).
The same measure, in the same setting: next, `c1ccc2sc(C3(N4CCCCC4)CCCCC3)cc2c1`: -0.896% (inactive).
On to `COc1ccc2c(c[n+](C)c3c4cc5c(cc4ccc23)OCO5)c1OC`, for which the “activation” value was -1.2% (inactive).
With `C[N+]1(C)C2CCC1CC(OC(=O)C(CO)c1ccccc1)C2` (configuration not stated), the call was inactive.
In the case of `Oc1ccc2c3c1O[C@H]1c4[nH]c5c(c4C[C@@]4(O)[C@@H](C2)N(CC2CC2)CC[C@]314)C[C@@]1(O)[C@H]2Cc3ccc(O)c4c3[C@@]1(CCN2CC1CC1)[C@H]5O4`, the “activation” value was -0.9% (inactive).
On the same count and under the same terms, as for `C[C@]12CCC3C(CC[C@H]4C[C@H](O)CC[C@]34C)C1CC[C@@H]2C(=O)CO` (some centres not stated), the figure is 1.8% (inactive); as for `O=C1CCCN1CC#CCN1CCCC1`, 5.99% (inactive).
Same read-out and setting: as for `Cn1cnc(CCN)c1`, the figure is 0.903% (inactive); as for `O=C(O)CC[N+](=O)[O-]`, 1.03% (inactive); as for `CCCN(CCC)[C@@H]1CCc2ccc(O)cc2C1`, -1.28% (inactive).
Same read-out and setting: as for `CC(C)Oc1cccnc1N(C)C1CCN(Cc2ccccc2)CC1`, the figure is 0.628% (inactive); as for `NC(=O)CN1CC(O)CC1=O` (configuration not stated), -1.88% (inactive).
As for `CCCCc1ccc(C(=O)O)nc1`, the “activation” value was -1.82% (inactive).
Still for that read-out and setting: next, `Cc1nccc2c1[nH]c1ccccc12`: 1% (inactive).
`COc1cc(C(O)CN)ccc1O` (configuration not stated): the “activation” value is 7.62% (inactive).
On the same count and under the same terms, next, `NC1CC1c1ccccc1` (configuration not stated): -1.34% (inactive).

Tested on in the next assay: not listed separately
Kind of assay: qHTS of Nrf2 Activators: LOPAC Validation (AID 624149). Note: 0% is about no effect. The settings on record: Nrf2/ARE reporter cell assay; series mostly up to 46.1 µM; activation: at the top concentration. The gist of the method:
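Following overnight seeding in 5% FBS OPTI-MEM, AREc32_Fluc cells receive compounds for a 24 hr incubation at 37 deg C with 5% CO2. Steady-Glo is added, and after 30 min at RT luminescence is recorded.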
On to `NCc1cc(=O)[nH]o1`, for which the “activation” value is 0.968% (inactive).
On the same count and under the same terms, as for `NCCc1c[nH]c2ccccc12`, the figure is -0.999% (inactive); as for `NC(N)=NOCCC(N)C(=O)O` (configuration not stated), 0.577% (inactive).
On the same count and under the same terms, next, `S=C(NC1CCCCC1)N1CCC(c2cnc[nH]2)CC1`: 0.696% (inactive); `CCCN1CCC[C@H](c2cccc(O)c2)C1`: -2.48% (inactive); `CC(=O)NCCc1c[nH]c2ccccc12`: -1.78% (inactive).
On the same count and under the same terms, next, `NCCc1c[nH]c2ccc(O)cc12`: -2.09% (inactive); `CC(C)NC(C)Cc1ccc(I)cc1` (configuration not stated): -1.79% (inactive).
On to `NC(CP(=O)(O)O)C(=O)O` (configuration not stated), for which the “activation” value was -1.2% (inactive).
In the case of `C[C@@H]1O[C@H](C[N+](C)(C)C)C[C@H]1O`, the “activation” value was 1.06% (inactive).
As to `c1ccc(CCCN2CCN(CCOC(c3ccccc3)c3ccccc3)CC2)cc1`, the “activation” value was -1.56% (inactive).
On the same count and under the same terms, next, `O=C(O)Cc1cnc[nH]1`: 0.934% (inactive); `C[C@]12N[C@H](Cc3ccccc31)c1ccccc12`: -1.69% (inactive); `O=C(O)[C@@H]1CCN1`: 0.634% (inactive).
Same read-out and setting: as for `c1ccc2sc(C3(N4CCCCC4)CCCCC3)cc2c1`, the figure is 1.66% (inactive).
For `C[N+]1(C)C2CCC1CC(OC(=O)C(CO)c1ccccc1)C2` (configuration not stated), the call was inactive.
With `Oc1ccc2c3c1O[C@H]1c4[nH]c5c(c4C[C@@]4(O)[C@@H](C2)N(CC2CC2)CC[C@]314)C[C@@]1(O)[C@H]2Cc3ccc(O)c4c3[C@@]1(CCN2CC1CC1)[C@H]5O4`, the “activation” value is 0.918% (inactive).
On the same count and under the same terms, next, `C[C@]12CCC3C(CC[C@H]4C[C@H](O)CC[C@]34C)C1CC[C@@H]2C(=O)CO` (some centres not stated): -1.56% (inactive); `O=C1CCCN1CC#CCN1CCCC1`: -2.21% (inactive).
Regarding `Cn1cnc(CCN)c1`, the “activation” value is -1.28% (inactive).
Still for that read-out and setting: next, `O=C(O)CC[N+](=O)[O-]`: -1.53% (inactive); `CCCN(CCC)[C@@H]1CCc2ccc(O)cc2C1`: -2.03% (inactive).
Still for that read-out and setting: next, `CC(C)Oc1cccnc1N(C)C1CCN(Cc2ccccc2)CC1`: -0.525% (inactive); `NC(=O)CN1CC(O)CC1=O` (configuration not stated): -0.983% (inactive).
The same measure, in the same setting: next, `CCCCc1ccc(C(=O)O)nc1`: -1.38% (inactive); `Cc1nccc2c1[nH]c1ccccc12`: -2.04% (inactive).
Regarding `COc1cc(C(O)CN)ccc1O` (configuration not stated), the “activation” value was -1.16% (inactive).
Same read-out and setting: as for `NC1CC1c1ccccc1` (configuration not stated), the figure is -2.29% (inactive).

Values taken from PubChem BioAssay (NCATS).
